Reference: PMC7862700, “An all-to-all approach to the identification of sequence-specific readers for epigenetic DNA modifications on cytosine”

Key:
Test in all cases: DAPPL (digital affinity profiling via proximity ligation, sequencing); 10 mM Tris-HCl pH 7.5, 50 mM NaCl, 1 mM DTT, 4% glycerol, room temperature, 30 min; GST-TFs on glutathione beads, 16-mer random dsDNA library, 0.1% formaldehyde crosslink after washing; high values mean tight binding
Conditions in all cases: protein: recombinant; tags: N-terminal GST; dsDNA, one strand shown
[1] = biological target: T1, FLI1 (Homo sapiens, UniProt Q01543 1-452)
T1 sequence: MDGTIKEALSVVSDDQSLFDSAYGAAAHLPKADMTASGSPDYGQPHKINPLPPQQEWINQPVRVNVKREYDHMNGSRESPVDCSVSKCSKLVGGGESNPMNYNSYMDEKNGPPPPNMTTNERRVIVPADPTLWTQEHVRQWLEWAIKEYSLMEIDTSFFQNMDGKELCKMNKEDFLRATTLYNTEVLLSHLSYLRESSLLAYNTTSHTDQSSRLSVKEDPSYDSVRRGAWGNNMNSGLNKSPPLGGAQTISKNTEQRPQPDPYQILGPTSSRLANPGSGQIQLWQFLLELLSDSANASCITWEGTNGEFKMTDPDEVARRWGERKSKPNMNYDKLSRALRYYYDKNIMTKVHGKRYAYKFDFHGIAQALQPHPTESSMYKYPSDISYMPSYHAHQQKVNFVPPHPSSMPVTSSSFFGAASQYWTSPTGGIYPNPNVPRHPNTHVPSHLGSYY
Outline: (§1)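 Each value of binding signal is a hexamer's read frequency for a factor divided by the same hexamer's frequency in the tag-only sample. Barcoded, bead-captured GST fusions of human transcription factors made in yeast were pooled with that sample and incubated with 200 nmole of a random double-stranded 16-mer DNA library in Tris/NaCl/DTT/glycerol buffer at room temperature for 30 min. Washing, 0.1% formaldehyde crosslinking, proximity ligation, PCR and Illumina NextSeq500 sequencing followed.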

[2] = biological target: T2, ELK1 (Homo sapiens, UniProt P19419 1-428)
T2 sequence: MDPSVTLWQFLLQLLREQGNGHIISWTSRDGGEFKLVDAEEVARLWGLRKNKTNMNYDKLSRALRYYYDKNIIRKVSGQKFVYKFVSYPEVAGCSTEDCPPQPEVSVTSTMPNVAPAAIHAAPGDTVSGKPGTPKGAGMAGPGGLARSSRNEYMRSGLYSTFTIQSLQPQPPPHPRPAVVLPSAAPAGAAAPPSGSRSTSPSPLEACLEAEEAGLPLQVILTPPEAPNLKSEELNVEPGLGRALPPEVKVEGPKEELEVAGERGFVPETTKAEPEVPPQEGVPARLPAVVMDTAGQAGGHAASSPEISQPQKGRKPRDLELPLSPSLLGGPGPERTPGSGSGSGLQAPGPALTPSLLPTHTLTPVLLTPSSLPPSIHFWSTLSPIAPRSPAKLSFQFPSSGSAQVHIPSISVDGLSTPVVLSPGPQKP
Outline: as §1

[3] = biological target: T3, GABPA (Homo sapiens, UniProt Q06546 1-454)
T3 sequence: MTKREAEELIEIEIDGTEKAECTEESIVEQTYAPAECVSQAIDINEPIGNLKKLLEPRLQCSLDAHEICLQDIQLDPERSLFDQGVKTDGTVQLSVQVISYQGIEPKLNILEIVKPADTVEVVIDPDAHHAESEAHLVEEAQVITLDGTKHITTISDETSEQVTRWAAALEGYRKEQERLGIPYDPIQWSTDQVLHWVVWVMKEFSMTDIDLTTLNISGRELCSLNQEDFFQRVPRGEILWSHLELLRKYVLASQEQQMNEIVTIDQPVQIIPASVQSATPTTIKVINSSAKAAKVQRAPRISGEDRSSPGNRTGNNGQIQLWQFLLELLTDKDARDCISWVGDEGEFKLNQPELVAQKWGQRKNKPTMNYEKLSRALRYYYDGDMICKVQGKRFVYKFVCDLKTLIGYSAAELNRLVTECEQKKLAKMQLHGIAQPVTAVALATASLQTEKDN
Outline: as §1

[4] = biological target: T4, ERG (Homo sapiens, UniProt P11308 1-479)
T4 sequence: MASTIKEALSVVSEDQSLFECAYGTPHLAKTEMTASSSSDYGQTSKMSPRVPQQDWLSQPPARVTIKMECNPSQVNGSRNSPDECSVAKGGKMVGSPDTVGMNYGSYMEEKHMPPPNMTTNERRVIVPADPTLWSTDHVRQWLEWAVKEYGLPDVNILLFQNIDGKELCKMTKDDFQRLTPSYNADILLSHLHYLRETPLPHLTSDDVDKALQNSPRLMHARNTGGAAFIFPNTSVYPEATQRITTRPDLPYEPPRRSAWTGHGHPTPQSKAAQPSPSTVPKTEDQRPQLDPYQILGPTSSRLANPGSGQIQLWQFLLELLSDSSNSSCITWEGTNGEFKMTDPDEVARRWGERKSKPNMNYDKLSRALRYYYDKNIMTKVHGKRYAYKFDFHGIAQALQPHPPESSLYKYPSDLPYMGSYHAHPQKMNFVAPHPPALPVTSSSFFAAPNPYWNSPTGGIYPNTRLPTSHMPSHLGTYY
Outline: as §1

[5] = biological target: ELF1 (Homo sapiens, UniProt P32519 1-619)
Outline: as §1

[6] = biological target: T5, EHF (Homo sapiens, UniProt Q9NZC4 1-300)
T5 sequence: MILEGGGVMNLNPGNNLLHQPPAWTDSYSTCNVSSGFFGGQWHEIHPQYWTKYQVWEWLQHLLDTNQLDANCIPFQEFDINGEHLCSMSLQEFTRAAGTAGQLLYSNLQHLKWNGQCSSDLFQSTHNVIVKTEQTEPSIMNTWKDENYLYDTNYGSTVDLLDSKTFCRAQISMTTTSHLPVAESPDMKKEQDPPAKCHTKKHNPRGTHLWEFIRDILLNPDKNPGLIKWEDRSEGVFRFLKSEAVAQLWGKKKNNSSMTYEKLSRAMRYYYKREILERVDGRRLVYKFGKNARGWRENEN
Outline: as §1

[7] = biological target: SPI1 (Homo sapiens, UniProt P17947 1-270)
Outline: as §1

[8] = biological target: SPIB (Homo sapiens, UniProt Q01892 1-262)
Outline: as §1

[9] = biological target: T6, ELK3 (Homo sapiens, UniProt P41970 1-407)
T6 sequence: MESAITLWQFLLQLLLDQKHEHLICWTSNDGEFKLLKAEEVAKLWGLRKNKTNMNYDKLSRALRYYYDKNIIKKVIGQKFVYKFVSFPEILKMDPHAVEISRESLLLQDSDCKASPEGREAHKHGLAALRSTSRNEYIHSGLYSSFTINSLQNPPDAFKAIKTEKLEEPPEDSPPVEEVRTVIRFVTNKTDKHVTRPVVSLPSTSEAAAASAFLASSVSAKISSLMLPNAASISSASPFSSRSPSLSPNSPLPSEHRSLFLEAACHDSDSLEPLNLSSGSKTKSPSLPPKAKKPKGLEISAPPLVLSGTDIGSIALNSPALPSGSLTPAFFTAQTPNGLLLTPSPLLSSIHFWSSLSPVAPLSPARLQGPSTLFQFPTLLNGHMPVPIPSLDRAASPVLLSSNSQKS
Outline: as §1

Sequence of ELF1 (P32519 whole entry): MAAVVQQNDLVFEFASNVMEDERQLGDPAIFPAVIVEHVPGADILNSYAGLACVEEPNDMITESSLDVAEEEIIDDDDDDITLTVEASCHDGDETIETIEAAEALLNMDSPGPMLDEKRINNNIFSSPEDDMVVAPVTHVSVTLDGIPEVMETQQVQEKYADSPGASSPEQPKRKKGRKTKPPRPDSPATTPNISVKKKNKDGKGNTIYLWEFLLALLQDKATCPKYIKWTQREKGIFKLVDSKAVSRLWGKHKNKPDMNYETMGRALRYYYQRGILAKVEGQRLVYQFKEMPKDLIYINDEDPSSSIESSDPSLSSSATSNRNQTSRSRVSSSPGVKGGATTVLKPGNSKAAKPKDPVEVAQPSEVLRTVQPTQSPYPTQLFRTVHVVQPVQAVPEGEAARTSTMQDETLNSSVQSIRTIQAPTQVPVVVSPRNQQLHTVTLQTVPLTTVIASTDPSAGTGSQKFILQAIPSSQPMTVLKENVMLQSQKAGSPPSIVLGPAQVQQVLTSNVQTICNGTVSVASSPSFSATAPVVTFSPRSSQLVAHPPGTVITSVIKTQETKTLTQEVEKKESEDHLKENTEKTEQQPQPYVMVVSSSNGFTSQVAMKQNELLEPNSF
Sequence of SPIB (Q01892 whole entry): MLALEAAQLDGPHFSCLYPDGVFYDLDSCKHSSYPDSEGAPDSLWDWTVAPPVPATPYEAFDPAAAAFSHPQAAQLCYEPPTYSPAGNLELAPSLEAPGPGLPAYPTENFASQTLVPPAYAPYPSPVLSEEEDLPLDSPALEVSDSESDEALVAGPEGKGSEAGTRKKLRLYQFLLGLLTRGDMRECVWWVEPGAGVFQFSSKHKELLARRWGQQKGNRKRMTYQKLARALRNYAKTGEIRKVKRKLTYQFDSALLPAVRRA

Sequence	binding signal [1]	binding signal [2]	binding signal [3]	binding signal [4]	binding signal [5]	binding signal [6]	binding signal [7]	binding signal [8]	binding signal [9]
AAAATT	1.35 fold enrichment (6-mer frequency, TF over GST control)	1.34 fold enrichment (6-mer frequency, TF over GST control)	1.38 fold enrichment (6-mer frequency, TF over GST control)	1.28 fold enrichment (6-mer frequency, TF over GST control)	1.34 fold enrichment (6-mer frequency, TF over GST control)	1.26 fold enrichment (6-mer frequency, TF over GST control)	1.32 fold enrichment (6-mer frequency, TF over GST control)	1.45 fold enrichment (6-mer frequency, TF over GST control)	1.33 fold enrichment (6-mer frequency, TF over GST control)
TGCTAC	1.35 fold enrichment (6-mer frequency, TF over GST control)	1.26 fold enrichment (6-mer frequency, TF over GST control)	1.24 fold enrichment (6-mer frequency, TF over GST control)	1.27 fold enrichment (6-mer frequency, TF over GST control)	1.25 fold enrichment (6-mer frequency, TF over GST control)	1.23 fold enrichment (6-mer frequency, TF over GST control)	1.29 fold enrichment (6-mer frequency, TF over GST control)	1.25 fold enrichment (6-mer frequency, TF over GST control)	1.26 fold enrichment (6-mer frequency, TF over GST control)
AATAGG	1.15 fold enrichment (6-mer frequency, TF over GST control)	1.11 fold enrichment (6-mer frequency, TF over GST control)	1.15 fold enrichment (6-mer frequency, TF over GST control)	1.2 fold enrichment (6-mer frequency, TF over GST control)	1.08 fold enrichment (6-mer frequency, TF over GST control)	1.27 fold enrichment (6-mer frequency, TF over GST control)	1.37 fold enrichment (6-mer frequency, TF over GST control)	1.22 fold enrichment (6-mer frequency, TF over GST control)	1.14 fold enrichment (6-mer frequency, TF over GST control)
CAAATG	1.11 fold enrichment (6-mer frequency, TF over GST control)	1.16 fold enrichment (6-mer frequency, TF over GST control)	1.08 fold enrichment (6-mer frequency, TF over GST control)	1.16 fold enrichment (6-mer frequency, TF over GST control)	1.22 fold enrichment (6-mer frequency, TF over GST control)	1.1 fold enrichment (6-mer frequency, TF over GST control)	1.25 fold enrichment (6-mer frequency, TF over GST control)	1.13 fold enrichment (6-mer frequency, TF over GST control)	1.09 fold enrichment (6-mer frequency, TF over GST control)
GCGCTC	1.26 fold enrichment (6-mer frequency, TF over GST control)	1.2 fold enrichment (6-mer frequency, TF over GST control)	1.16 fold enrichment (6-mer frequency, TF over GST control)	1.15 fold enrichment (6-mer frequency, TF over GST control)	1.12 fold enrichment (6-mer frequency, TF over GST control)	1.09 fold enrichment (6-mer frequency, TF over GST control)	1.13 fold enrichment (6-mer frequency, TF over GST control)	1.18 fold enrichment (6-mer frequency, TF over GST control)	1.15 fold enrichment (6-mer frequency, TF over GST control)
CGTCTA	1.15 fold enrichment (6-mer frequency, TF over GST control)	1.26 fold enrichment (6-mer frequency, TF over GST control)	1.31 fold enrichment (6-mer frequency, TF over GST control)	1.37 fold enrichment (6-mer frequency, TF over GST control)	1.31 fold enrichment (6-mer frequency, TF over GST control)	1.27 fold enrichment (6-mer frequency, TF over GST control)	1.25 fold enrichment (6-mer frequency, TF over GST control)	1.37 fold enrichment (6-mer frequency, TF over GST control)	1.25 fold enrichment (6-mer frequency, TF over GST control)
TACGCC	1.39 fold enrichment (6-mer frequency, TF over GST control)	1.22 fold enrichment (6-mer frequency, TF over GST control)	1.3 fold enrichment (6-mer frequency, TF over GST control)	1.16 fold enrichment (6-mer frequency, TF over GST control)	1.28 fold enrichment (6-mer frequency, TF over GST control)	1.18 fold enrichment (6-mer frequency, TF over GST control)	1.18 fold enrichment (6-mer frequency, TF over GST control)	1.18 fold enrichment (6-mer frequency, TF over GST control)	1.23 fold enrichment (6-mer frequency, TF over GST control)
